Our source for the inhibition and activity values is PubChem BioAssay.

Test [1] concerns the target PEG-3 (UniProt Q6IN02). The experiment in a line: inhibition of PEG-3 promoter-driven reporter – cell-based, HeLa, luciferase, CREF/GAPDH counter-screen panel, dose response (AID 624167). Conditions: CREF/GAPDH counter-screens; HeLa PEG-Prom luciferase reporter, overnight, run 1, dose range 1, at 100 µM (top of the series) unless noted. A general note: The purpose of a counterscreen is to sort out artefacts and off-target activity; in the data active = activity above about 50%; inactive = the rest.

Test [2] has as its target PEG-3 (UniProt Q6IN02). Described as above. Conditions: CREF/GAPDH counter-screens; HeLa PEG-Prom luciferase reporter, overnight, run 2, dose range 1, at 100 µM (top of the series) unless noted.
Test [3] has as its system Rat fibroblasts (CREF). The test is described as above. The settings on record: CREF/GAPDH counter-screens; run 1, dose range 1, at 100 µM (top of the series).
Test [4] concerns Rat fibroblasts (CREF). The description is as above. The settings on record: CREF/GAPDH counter-screens; run 2, dose range 1, at 100 µM (top of the series).
In test [5] the target is Tumor necrosis factor receptor superfamily member 10B (Homo sapiens) (UniProt O14763). Nature of the test: viability loss of caspase-8 NB7 cells with TRAIL – with/without TRAIL, luminescence panel, confirmation (AID 651596). The settings on record: NB7 neuroblastoma + caspase-8, TRAIL sensitization, NB7 Caspase-8, with TRAIL, mean of runs, at 10 µM, stronger effect = higher value.
Assay in test [6]: as above
The settings on record: NB7 neuroblastoma + caspase-8, without TRAIL, NB7 Caspase-8, without TRAIL, mean of runs, at 10 µM.

A short description of test [7]: NFkB reporter suppression in cystic fibrosis bronchial cells – cell-based, uHTS hits, panel, cytotoxicity readout, dose response (AID 624344). Conditions: CF bronchial epithelial cells, PAF-induced NFkB reporter inhibition, with PAF, run 1; at 79 µM (top of the series) unless noted.
Assay in test [8]: as above
Conditions: CF bronchial epithelial cells, PAF-induced NFkB reporter inhibition, with PAF, run 2; at 79 µM (top of the series) unless noted.

The inhibition is the relative decrease from the control value, in per cent.

Tumor necrosis factor receptor superfamily member 10B (Homo sapiens), sequence (O14763 whole entry, looked up): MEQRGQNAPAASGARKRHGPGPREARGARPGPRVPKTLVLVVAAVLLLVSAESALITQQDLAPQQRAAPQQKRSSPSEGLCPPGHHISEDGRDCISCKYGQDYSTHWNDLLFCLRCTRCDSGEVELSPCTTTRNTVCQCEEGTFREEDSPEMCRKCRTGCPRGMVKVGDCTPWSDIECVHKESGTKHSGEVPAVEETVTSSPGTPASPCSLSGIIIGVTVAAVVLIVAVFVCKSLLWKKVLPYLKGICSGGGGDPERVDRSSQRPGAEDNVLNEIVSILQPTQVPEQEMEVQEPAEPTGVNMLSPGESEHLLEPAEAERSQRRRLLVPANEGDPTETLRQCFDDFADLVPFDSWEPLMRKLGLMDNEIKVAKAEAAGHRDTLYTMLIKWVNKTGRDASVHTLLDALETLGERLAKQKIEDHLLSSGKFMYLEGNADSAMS
PEG-3, sequence (Q6IN02 whole entry, looked up): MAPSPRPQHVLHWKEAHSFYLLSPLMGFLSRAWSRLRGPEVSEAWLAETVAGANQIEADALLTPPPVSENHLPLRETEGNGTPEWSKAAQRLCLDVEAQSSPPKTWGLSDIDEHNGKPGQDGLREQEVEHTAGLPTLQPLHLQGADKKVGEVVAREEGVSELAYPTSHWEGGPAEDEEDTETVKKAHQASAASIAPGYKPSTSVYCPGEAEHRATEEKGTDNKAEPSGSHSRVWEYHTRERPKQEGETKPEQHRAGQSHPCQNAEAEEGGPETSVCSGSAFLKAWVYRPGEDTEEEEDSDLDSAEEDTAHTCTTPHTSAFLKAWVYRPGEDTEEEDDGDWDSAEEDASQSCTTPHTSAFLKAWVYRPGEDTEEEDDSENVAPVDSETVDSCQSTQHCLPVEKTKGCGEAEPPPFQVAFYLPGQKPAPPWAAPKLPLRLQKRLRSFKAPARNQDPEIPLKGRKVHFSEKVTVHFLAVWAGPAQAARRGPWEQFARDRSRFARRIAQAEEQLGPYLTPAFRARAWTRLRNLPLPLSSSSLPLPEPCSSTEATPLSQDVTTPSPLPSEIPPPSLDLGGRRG

As for `C(=N\Nc1nc2ccccc2[nH]1)/c1ccccn1`, the inhibition in the test with PEG-3 [1] was 93.6%; with PEG-3 [2] it was 101%; with Rat fibroblasts (CREF) [3], 93.7%; in the test on Rat fibroblasts (CREF) [4], 96.8%. Also, the figures for the activity in test [5] and in test [6] were 92% and 95.6%, respectively.

For the molecule `CS(=O)(=O)Nc1cccc(NC(=O)C2Cc3c(-c4ccccc4)ccnc3O2)c1` (stereo not drawn), the inhibition with PEG-3 [1] turned out to be 58.9%; with PEG-3 [2], 75.2%; in the test with Rat fibroblasts (CREF) [3], 35.5%; in the test on Rat fibroblasts (CREF) [4] it was 40%. Further, the activity in test [5] was 57%; in test [6], 69.3%.

Consider `C(=NN1CCCCCC1)c1ccc2ccccc2n1`, for which the inhibition in the test with PEG-3 [1] is 102%; with PEG-3 [2], 101%; with Rat fibroblasts (CREF) [3] it was 101%; in the test with Rat fibroblasts (CREF) [4], 100%. Also, the activity amounted to 95.4% in test [5] and 94.3% in test [6].

As to `CC1=CC2C(C(O)CC3(C)C2CC(C)C32OCOC23COCO3)C2(C)C/C(=C\O)C(=O)C=C12` (stereo not drawn), the inhibition with PEG-3 [1] came out at 102%; in the test with PEG-3 [2] it was 101%; with Rat fibroblasts (CREF) [3] it was 100%; in the test on Rat fibroblasts (CREF) [4], 100%. Also, the activity in test [5] is 94.3%; in test [6], 98.1%.

As for `CC(=O)CSc1ccc(-c2nc3cc(C)c(C)cc3[nH]2)cn1`, the inhibition stood at 102% in the test with PEG-3 [1], 101% with PEG-3 [2], 95.4% with Rat fibroblasts (CREF) [3] and 95.4% in the test on Rat fibroblasts (CREF) [4]. Besides, the activity in test [5] worked out at 89.6%; in test [6], 88.5%.

Consider `COc1cc(SC)ccc1C(=O)Nc1nc2ccccc2[nH]1`, for which the inhibition with PEG-3 [1] was found to be 99.2%; in the test with PEG-3 [2] it was 101%; in the test with Rat fibroblasts (CREF) [3], 96.9%; in the test with Rat fibroblasts (CREF) [4], 97.9%. The activity in test [5] and in test [6] was 99% throughout.

As to `Cc1cc(C(=O)COC(=O)c2ccccc2O)c(C)n1Cc1cccs1`, the inhibition in the test with PEG-3 [1] was 88.8%; with PEG-3 [2], 94.8%; with Rat fibroblasts (CREF) [3], 94.6%; in the test on Rat fibroblasts (CREF) [4] it was 87.5%. Besides, the activity in test [5] was found to be 95.7%; in test [6], 95.5%.

Regarding `C=C1CC(COc2ccc3c(C)c(Cl)c(=O)oc3c2)(c2ccccc2)OC1=O` (stereo not drawn), the inhibition is 99.6% in the test with PEG-3 [1], 101% with PEG-3 [2], 98.2% in the test with Rat fibroblasts (CREF) [3] and 98% in the test on Rat fibroblasts (CREF) [4]. Moreover, the activity in test [5] turned out to be 97.8%; in test [6], 99%.

For `NC(C(=O)O)C1ON=C(Cl)C1O` (stereo not drawn), the inhibition in the test with PEG-3 [1] is 41.4%; with PEG-3 [2], 43.8%; in the test with Rat fibroblasts (CREF) [3], -3.88%; in the test with Rat fibroblasts (CREF) [4] it was 9.67%. Moreover, the activity in test [5] stood at 82.5%; in test [6], 88.3%.

Turning to `CCc1ccc(C(=O)Nc2nc3ccccc3[nH]2)cc1`, the inhibition with PEG-3 [1] is 95.9%; with PEG-3 [2], 97.2%; in the test with Rat fibroblasts (CREF) [3] it was 98.4%; with Rat fibroblasts (CREF) [4], 98.5%. The results for the activity in test [5] and in test [6] were 98.2% and 98.5%, respectively.

On to `CCCCCCCNC(=O)C1(CC2CC(c3cccc(Br)c3)=NO2)CCNCC1` (stereo not drawn), for which the inhibition in the test with PEG-3 [1] came to 99.6%; with PEG-3 [2], 101%; with Rat fibroblasts (CREF) [3], 99.7%; in the test with Rat fibroblasts (CREF) [4] it was 99.2%. The activity in test [5] came to 60.5%; in test [6], 98.4%.

`Clc1cccc(-c2nc(-c3ccccn3)no2)c1`: the inhibition in the test with PEG-3 [1] is 89.2%; with PEG-3 [2], 92.5%; in the test on Rat fibroblasts (CREF) [3], 96.4%; in the test on Rat fibroblasts (CREF) [4] it was 94.4%. The activity is 84.3% in test [5] and 82.3% in test [6].

As to `COc1ccc(/C=C/c2nc3ccccc3n2C)cc1`, the inhibition stood at 99.2% in the test with PEG-3 [1], 97.5% in the test with PEG-3 [2], 100% with Rat fibroblasts (CREF) [3] and 99.9% in the test on Rat fibroblasts (CREF) [4]. The activity worked out at 97.2% in test [5] and 97.1% in test [6].

On to `C/C(=N\NC(=O)c1n[nH]c2c1CCC2)c1cccs1`, for which the inhibition stood at 98.6% in the test with PEG-3 [1], 99.7% in the test with PEG-3 [2], 96.7% in the test with Rat fibroblasts (CREF) [3] and 94.4% in the test with Rat fibroblasts (CREF) [4]. Also, the activity came to 80.4% in test [5] and 76.2% in test [6].

`CCCN(CC(=O)Nc1ccccc1C)C(=O)CCl`: the inhibition turned out to be 101% with PEG-3 [1] and 98.7% with PEG-3 [2]. In addition, the activity in test [5] was found to be 97.8%; in test [6], 98.2%.

Turning to `NC(=O)c1nsc(C(=O)N(c2ccccc2F)C(C(=O)NCc2ccc(F)cc2)c2ccc(O)cc2)c1N` (stereo not drawn), the inhibition with PEG-3 [1] was 101%; with PEG-3 [2], 99.2%; in test [7], 106%; in test [8] it was 98.8%.

For the molecule `COc1cccc(CN(C)C(=O)C(CCSC)NS(=O)(=O)c2ccc3c(c2)OCCO3)c1OC` (stereo not drawn), the inhibition with PEG-3 [1] was found to be 73.9%; with PEG-3 [2], 99.1%; in test [7], 110%; in test [8], 106%.

Turning to `COc1cc(NC(=O)c2c(F)c(F)c(F)c(F)c2F)c(OC)cc1Cl`, the results for the inhibition with PEG-3 [1] and in the test with PEG-3 [2] were 99.8% and 96.5%, respectively. The activity in test [5] amounted to 85.1%; in test [6] it was 64.5%.

Regarding `FC(F)Sc1ccc(NC(=S)NC(c2ccccc2)c2ccccc2)cc1`, the inhibition in the test with PEG-3 [1] came to 99.8%; with PEG-3 [2], 96.5%; in test [7], 116%; in test [8], 103%.

As for `O=C(CCl)Nc1cccc(-c2cnc3ccccc3n2)c1`, the inhibition with PEG-3 [1] was found to be 101%; with PEG-3 [2], 98.6%. The activity in test [5] is 99.3%; in test [6] it was 99.2%.

Turning to `COc1nc(N)c(C#N)c(-c2ccc(N(C)CCC#N)cc2)c1C#N`, the inhibition turned out to be 52.9% with PEG-3 [1], 53% with PEG-3 [2], 97.1% [at 39.5 µM] in test [7] and 84.4% [at 39.5 µM] in test [8].

On to `COc1cccc(-c2nnc3n2N=C(C(C)(C)C)CS3)c1`, for which the inhibition with PEG-3 [1] is 98.1%; in the test with PEG-3 [2] it was 99%; in test [7], 105%; in test [8], 114%.

As to `CN1CCN(c2ccc(NC(=O)N3CCc4ccccc43)cc2)CC1`, the results for the inhibition with PEG-3 [1] and in the test with PEG-3 [2] were 87.9% and 92.8%, respectively. The activity in test [5] was found to be 70.6%; in test [6] it was 65.9%.

In the case of `Cc1ccc(C(=O)NCCc2cccs2)cc1`, the inhibition was found to be 92.3% in the test with PEG-3 [1] and 49.8% with PEG-3 [2]. The figures for the activity in test [5] and in test [6] were 76.6% and 75.8%, respectively.

For `COCCn1c(C)cc(C2=NNC(=NC3CC3)SC2)c1C`, the inhibition turned out to be 99.2% with PEG-3 [1] and 101% with PEG-3 [2]. The activity in test [5] was found to be 91.5%; in test [6], 90.3%.

Regarding `CCOc1ccc(-c2ccc(SC)nn2)cc1`, the inhibition stood at 95% with PEG-3 [1], 92.5% with PEG-3 [2], 97.5% in the test on Rat fibroblasts (CREF) [3] and 98.9% in the test on Rat fibroblasts (CREF) [4]. The activity in test [5] is 95.2%; in test [6], 95.1%.

With `Cc1nn(C(C)(C)C)c(C)c1/C=N/OC(=O)Nc1ccc(Cl)cc1`, the inhibition came out at 98.8% in the test with PEG-3 [1] and 98.3% with PEG-3 [2]. Also, the activity was 94.2% in test [5] and 91.5% in test [6].

As for `Cc1cc(C)c2sc(N(CCCN(C)C)C(=O)c3ccc(S(=O)(=O)N4CCCc5ccccc54)cc3)nc2c1`, the inhibition came to 97.5% with PEG-3 [1] and 99.2% in the test with PEG-3 [2]. Besides, the activity is 31.6% in test [5] and 32.4% in test [6].

As to `O=C(Nc1ccccc1)NN(C(=O)CCl)c1ccccc1`, the figures for the inhibition with PEG-3 [1] and with PEG-3 [2] were 102% and 101%, respectively. Also, the activity in test [5] and in test [6] was 98.3% each time.

As to `O=C(CCl)Nc1ccccc1Sc1ccc(Cl)cc1`, the inhibition with PEG-3 [1] was found to be 102%; with PEG-3 [2], 98.7%; in the test with Rat fibroblasts (CREF) [3], 99.4%; in the test with Rat fibroblasts (CREF) [4], 100%. Also, the figures for the activity in test [5] and in test [6] were 99.2% and 99.5%, respectively.

In the case of `Nc1nc(CCl)nc(Nc2cccc3ccccc23)n1`, the values for the inhibition with PEG-3 [1] and in the test with PEG-3 [2] were 102% and 100%, respectively. Besides, the activity in test [5] was found to be 99.8%; in test [6] it was 98.7%.

As for `CCCCCCCCCCCCCCCC(O)C[N+](C)(C)CCO` (stereo not drawn), the figures for the inhibition with PEG-3 [1] and in the test with PEG-3 [2] were 102% and 98.9%, respectively. In addition, the results for the activity in test [5] and in test [6] were 95.8% and 97.1%, respectively.

`COc1ccc(Nc2nc(-c3ccccc3)nc3ccccc23)cc1S(=O)(=O)N1CCOCC1`: the inhibition in the test with PEG-3 [1] turned out to be 61.7%; in the test with PEG-3 [2], 59.1%; in test [7], 97.7%; in test [8], 106%. Further, the results for the activity in test [5] and in test [6] were 33% and 25.6%, respectively.

As for `CCn1c(C)cc(C(=O)COC(=O)c2ccccc2[N+](=O)[O-])c1C`, the inhibition with PEG-3 [1] and in the test with PEG-3 [2] was 99% in each case. Further, the activity in test [5] stood at 94.7%; in test [6], 93.3%.

As for `O=C(CCl)N1N=C(c2ccco2)CC1c1cccs1` (stereo not drawn), the inhibition in the test with PEG-3 [1] stood at 101%; with PEG-3 [2] it was 99.3%. Further, the activity was 98.5% in test [5] and 97.8% in test [6].

As for `CN(C)c1ccc(C(C(=O)NCc2ccccc2)N(Cc2ccco2)C(=O)c2snc(C(N)=O)c2N)cc1` (stereo not drawn), the inhibition in the test with PEG-3 [1] was 21.1%; in the test with PEG-3 [2] it was 29.3%; in test [7] it was 109%; in test [8], 104%.
